In the library only some 7.4% were active in any assay of this set; here they are far more common.
Rab9 prom act – qHTS Assay for Rab9 Promoter Activators. Huh7 Rab9 promoter-luciferase reporter, luminescence, 24 h. Potency, µM (series often up to 9.22 µM), usual class: activators. hit rate 2.8% among 320,000. AID 485297, 2010; further: nearly all actives have a fitted effect of over 60% in size
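Luminescence read-out: Huh7 cells stably expressing Rab9-luciferase, treated 24 h with compound at 37 °C, then lysed with luciferase reagent for 10 min at ambient before reading.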
NPC1 promoter act – qHTS Assay for NPC1 Promoter Activators. hit rate 2.4% among 320,000. Huh7 NPC1 promoter luciferase reporter, 24 h. Potency, µM (titrated, usually from 9.22 µM), most hits filed as activators. AID 485313, 2010; further: nearly all actives have a fitted effect of over 60% in size
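Compounds in DMSO were transferred onto Huh7 NPC1-luciferase reporter cells pre-incubated 2 h; after 24 h at 37 °C, Amplite reagent was dispensed and luminescence recorded 10 min later.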
Luc counter – Counterscreen for Luciferase (Kinase-Glo TM) Inhibition; AID 1379, 2008; Luciferin 4-monooxygenase (Photuris pensylvanica), Q27757; hit rate 0.28% among 200,000; Kinase-Glo luciferase, ATP luminescence, 8 min; Potency, µM (top dose mostly 38.3 µM), hits mostly inhibitors; further: nearly all actives have a fitted effect of over 60% in size
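Inhibition of Kinase-Glo luciferase light generation was assessed at 10 uM ATP in pH 7.2 imidazole buffer, with luminescence measured after eight minutes at ambient temperature.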
ELG1 genotoxic – qHTS screen for small molecules that induce genotoxicity in human embryonic kidney (HEK293T) cells expressing luciferase-tagged ELG1; Potency, µM (series often up to 46 µM), usual class: activators; HEK293T ELG1-luciferase reporter, luminescence, 16 h; hit rate 1.3% among 330,000; further: nearly all actives have a fitted effect of over 60% in size
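HEK293T cells expressing luciferase-tagged ELG1 were treated with compound or DMSO for 16 hr at 37°C. Luciferase activity was then read after 30 min with ONE-Glo at room temperature; rising signal flags genetic stress.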
SMN2 splice up – qHTS Assay for Enhancers of SMN2 Splice Variant Expression; HEK293 SMN2-luciferase splicing reporter, luminescence, 30-36 h; hit rate 2.8% among 210,000; Potency, µM (doses to about 46.1 µM), actives largely listed as activators; AID 1458, 2008; further: nearly all actives have a fitted effect of over 55% in size
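qHTS luciferase splicing reporter: luminescence rises when SMN2 exon 7 is included in transfected HEK293 cells. Compound exposure lasted 30-36 h at 37C, with 4.5 mM final sodium butyrate as control, followed by a ONE-Glo read.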
FLuc modulator – qHTS profiling assay for firefly luciferase inhibitor/activator using purifed enzyme and Km concentrations of substrates (counterscreen for miR-21 project) | purified FLuc, Km substrates, luminescence inhibition | Potency, µM (titrated, usually from 57.5 µM), most hits filed as inhibitors | hit rate 6.9% among 360,000; further: nearly all actives have a fitted effect of over 55% in size
Target sequence (P08659 whole entry, looked up): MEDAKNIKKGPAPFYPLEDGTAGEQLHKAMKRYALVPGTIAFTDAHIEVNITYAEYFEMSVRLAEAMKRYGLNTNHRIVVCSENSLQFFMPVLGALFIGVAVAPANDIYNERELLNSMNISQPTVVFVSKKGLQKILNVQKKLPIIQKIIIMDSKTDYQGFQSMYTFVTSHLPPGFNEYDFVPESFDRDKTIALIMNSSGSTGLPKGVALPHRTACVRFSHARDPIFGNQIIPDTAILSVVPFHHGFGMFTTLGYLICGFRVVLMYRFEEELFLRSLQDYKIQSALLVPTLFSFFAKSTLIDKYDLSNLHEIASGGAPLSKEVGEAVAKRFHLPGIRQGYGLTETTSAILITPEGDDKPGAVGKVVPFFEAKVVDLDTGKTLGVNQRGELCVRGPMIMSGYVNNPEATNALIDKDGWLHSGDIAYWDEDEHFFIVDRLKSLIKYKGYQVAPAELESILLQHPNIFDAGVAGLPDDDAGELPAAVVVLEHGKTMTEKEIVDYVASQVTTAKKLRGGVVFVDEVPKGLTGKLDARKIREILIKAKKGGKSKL
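Biochemical qHTS of compounds, final roughly 60 µM downward over six points, against 10 nM purified firefly luciferase using Km concentrations of substrates (10 uM D-luciferin, 10 uM ATP) in Tris acetate pH 7.5 buffer; luminescence output.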
Large screens that a line does not name were inactive. The call rests on the fitted dose curve; in most records, active means well fitted curve in the direction sought with a large enough effect; inconclusive means small, poorly fitted or top-dose-only effect, or another doubt; inactive means no such curve, though single readings can be large; an effect the other way counts as inactive or inconclusive.

O=C(NC(=S)Nc1ccc2c(c1)OCCO2)c1ccccc1F	Rab9 prom act 1.26µM, NPC1 promoter act 2.51µM, ELG1 genotoxic inconclusive, SMN2 splice up inconclusive, FLuc modulator 5.36µM
Cc1ccc(-c2csc(NC(=O)c3ccc(Br)cc3)c2C(=O)O)cc1	Rab9 prom act 3.5µM, NPC1 promoter act 2.5µM, FLuc modulator 12µM (no result: Luc counter, SMN2 splice up)
COc1cc2ccccc2cc1C(=O)Nc1ccc(C)cc1	ELG1 genotoxic inconclusive, FLuc modulator 3µM (no result: Luc counter, SMN2 splice up)
CCOC(=O)c1ccc2nc(NC(=O)c3ccco3)sc2c1	Rab9 prom act 0.71µM, NPC1 promoter act 0.89µM, ELG1 genotoxic inconclusive, SMN2 splice up 2.2µM, FLuc modulator 2.7µM
O=C(COC(=O)c1ccco1)NCc1ccc(Cl)cc1Cl	none (no result: Rab9 prom act, NPC1 promoter act, Luc counter, SMN2 splice up, FLuc modulator)
Cc1cccc(CNC(=O)C2CCC(=O)N(CCc3cccc(F)c3)C2)n1 (configuration not stated)	none (no result: Luc counter, SMN2 splice up)
COc1ccc([N+](=O)[O-])cc1NC(=O)c1ccc(N(Cc2ccccc2Cl)S(C)(=O)=O)cc1	none
Cc1ccc(C(=O)CSc2nnnn2C(C)C)c(C)c1	Rab9 prom act 2.82µM, NPC1 promoter act 2.82µM, ELG1 genotoxic inconclusive, SMN2 splice up 0.794µM, FLuc modulator 0.675µM
O=C(N/N=C/c1cccc(NC(=O)c2ccc(Cl)cc2)c1)c1cccc(O)c1	Rab9 prom act 2.82µM, NPC1 promoter act 1.26µM, FLuc modulator 1.9µM (no result: Luc counter, SMN2 splice up)
COc1ccc(-c2cc(C(=O)NCC(C)C)no2)cc1	Rab9 prom act 0.71µM, NPC1 promoter act 1.4µM, ELG1 genotoxic 2.6µM, SMN2 splice up 11µM, FLuc modulator 2.4µM
CCCCc1ccc(-c2ccc(C)cc2O)nc1	Rab9 prom act 0.63µM, NPC1 promoter act 0.5µM, ELG1 genotoxic 1.5µM, SMN2 splice up 22µM, FLuc modulator 0.43µM
COc1ccccc1OCCCn1c(=O)sc2ccccc21	FLuc modulator 15.1µM
Cc1ccc(NC(=O)/C(C#N)=C/c2cc(C)n(-c3ccc(Br)cc3)c2C)cc1C	none (no result: Rab9 prom act, NPC1 promoter act, Luc counter, ELG1 genotoxic)
CCCCCn1nc(C(=O)N(CCOC)c2c(N)n(CCCC)c(=O)[nH]c2=O)c2ccccc2c1=O	none (no result: Luc counter, SMN2 splice up)
Cc1nnsc1C(=O)N1CCCC(Nc2ccc(F)c(F)c2)C1 (configuration not stated)	none (no result: Luc counter, SMN2 splice up)
CCOc1ccc(/C=C2\N=C(c3cccs3)OC2=O)cc1OC	none
Cc1sc(=NC(=O)c2ccco2)n(C)c1-c1ccc(F)cc1	Rab9 prom act 2µM, NPC1 promoter act 2.8µM, ELG1 genotoxic inconclusive, SMN2 splice up 3.5µM, FLuc modulator 2.4µM
COc1ccc(/C=N/Nc2cc(N(C)C)nc(N(C)C)n2)cc1	FLuc modulator 15µM
O=C(N/N=C/c1ccncc1)c1cc2ccccc2cc1O	ELG1 genotoxic inconclusive, FLuc modulator 7.6µM (no result: Luc counter, SMN2 splice up)
CCC(C)c1ccc2oc(-c3ccc(NC(=O)Cn4cnc5c(=O)n(C)c(=O)n(C)c54)cc3)nc2c1 (configuration not stated)	Rab9 prom act inconclusive, FLuc modulator 12µM
COc1ccc(C(=O)CSc2nnc3ccccn23)cc1OC	ELG1 genotoxic inconclusive
Cc1nc2ccc(S(=O)(=O)Nc3ccc(-c4nc5cccnc5s4)cc3)cc2s1	SMN2 splice up inconclusive, FLuc modulator inconclusive
N=c1oc2ccccc2cc1-c1nc(-c2ccccc2)cs1	FLuc modulator 4.78µM
OCCOCCNc1ncnc2c1cnn2-c1ccc(Cl)cc1	Rab9 prom act 0.891µM, NPC1 promoter act 1.12µM, FLuc modulator 9.53µM
O=C(N/N=C/c1cccc(C(F)(F)F)c1)c1ccc(O)cc1	FLuc modulator 16.9µM
O=C(NC1CC(=O)N(c2cccc(F)c2)C1)c1ccc(S(=O)(=O)N2CCCCC2)cc1 (configuration not stated)	none (no result: Rab9 prom act, NPC1 promoter act, Luc counter, ELG1 genotoxic, SMN2 splice up)
CN(C)c1ccc(C(CNC(=O)c2cccc(C(F)(F)F)c2)N2CCCC2)cc1 (configuration not stated)	none (no result: Rab9 prom act, NPC1 promoter act, Luc counter, ELG1 genotoxic, SMN2 splice up)
Cc1ccc(NC(=O)c2cccc3ccccc23)cc1	Rab9 prom act inconclusive, NPC1 promoter act inconclusive, FLuc modulator 15µM (no result: Luc counter, SMN2 splice up)
COc1cc(NC(=O)c2cccc(Cl)c2Cl)ccc1NC(=O)c1cc2ccccc2o1	none (no result: Rab9 prom act, NPC1 promoter act, Luc counter, ELG1 genotoxic)
O=C1c2ccccc2C(=O)N1c1cccc(-c2nc3ccccc3o2)c1	none
CC1CN(C(=S)NC2CCCC2)CC(C)O1 (configuration not stated)	none (no result: Luc counter, SMN2 splice up)
Cc1ccc(C)c(NC(=O)Cn2c(=O)n(-c3ccccc3C)c(=O)c3c2c2cc(C)ccc2n3C)c1	none (no result: Rab9 prom act, NPC1 promoter act, Luc counter, ELG1 genotoxic, SMN2 splice up)
COc1ccc(-c2cc(C(=O)Oc3ccc(C)cc3)c3cc(C)ccc3n2)cc1	none (no result: Rab9 prom act, NPC1 promoter act, Luc counter, ELG1 genotoxic)
COc1ccc(/C=N/NC(=O)c2ccncc2)cc1Cn1nc([N+](=O)[O-])c(Br)c1C	none
COc1ccccc1NC(=O)c1cc(S(=O)(=O)NCCC2=CCCCC2)ccc1F	none (no result: Rab9 prom act, NPC1 promoter act, Luc counter, ELG1 genotoxic, SMN2 splice up)
COc1cccc(-c2noc(-c3ccoc3C)n2)c1	Rab9 prom act 2.5µM, NPC1 promoter act inconclusive, ELG1 genotoxic inconclusive, FLuc modulator 6.7µM (no result: Luc counter, SMN2 splice up)
